We go through 4 molecules from ChEMBL document CHEMBL3988442, “University of Dundee, Small-Polar-MMV Screening Library” (2021).

Holding throughout (parameters): scale not given: direction of the effect not stated beside the values
For assay [1], the target named is Protein translocase subunit SecA (Escherichia coli (strain K12)) (UniProt P10408). Nature of the assay: Assay to Identify E. coli SecA ATPase Inhibitors. It counts as functional. As to conditions: 30 µM.
In assay [2] the target is T1, Ubiquitin-activating enzyme e1, putative (Leishmania donovani (strain BPK282A1)) (UniProt E9BSI1).
T1 sequence (whole entry): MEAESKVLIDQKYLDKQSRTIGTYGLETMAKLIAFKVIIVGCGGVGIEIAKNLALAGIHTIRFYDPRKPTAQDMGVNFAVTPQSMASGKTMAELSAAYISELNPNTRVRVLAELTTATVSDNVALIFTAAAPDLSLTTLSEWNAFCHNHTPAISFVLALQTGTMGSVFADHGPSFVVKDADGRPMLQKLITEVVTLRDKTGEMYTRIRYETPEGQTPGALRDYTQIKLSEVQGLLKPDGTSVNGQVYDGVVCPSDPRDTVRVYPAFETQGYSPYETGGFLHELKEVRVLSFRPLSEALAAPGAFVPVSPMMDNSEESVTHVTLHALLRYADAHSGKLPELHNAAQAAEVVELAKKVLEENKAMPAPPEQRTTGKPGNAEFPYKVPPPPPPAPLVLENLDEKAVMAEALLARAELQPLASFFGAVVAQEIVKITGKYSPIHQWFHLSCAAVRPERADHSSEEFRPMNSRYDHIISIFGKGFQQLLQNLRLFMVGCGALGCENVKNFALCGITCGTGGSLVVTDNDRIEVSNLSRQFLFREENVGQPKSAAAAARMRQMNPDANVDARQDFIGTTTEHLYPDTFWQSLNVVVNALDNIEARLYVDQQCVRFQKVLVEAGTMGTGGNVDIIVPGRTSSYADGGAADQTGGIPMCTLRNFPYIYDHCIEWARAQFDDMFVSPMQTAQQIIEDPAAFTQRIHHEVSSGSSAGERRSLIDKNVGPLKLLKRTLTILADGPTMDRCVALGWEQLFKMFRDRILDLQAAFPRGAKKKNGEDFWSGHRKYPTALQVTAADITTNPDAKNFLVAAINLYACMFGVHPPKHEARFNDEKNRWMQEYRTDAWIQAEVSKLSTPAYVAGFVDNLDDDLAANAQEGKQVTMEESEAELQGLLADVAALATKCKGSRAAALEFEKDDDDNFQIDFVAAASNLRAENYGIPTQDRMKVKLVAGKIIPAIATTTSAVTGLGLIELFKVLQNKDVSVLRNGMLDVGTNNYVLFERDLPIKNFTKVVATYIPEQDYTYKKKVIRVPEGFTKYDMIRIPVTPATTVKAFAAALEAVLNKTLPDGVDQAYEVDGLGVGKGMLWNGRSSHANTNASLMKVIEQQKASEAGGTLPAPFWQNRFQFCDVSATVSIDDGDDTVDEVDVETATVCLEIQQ
Description: Leishmania donovani Ubiquitin Activating Enzyme (LdE1). It counts as functional. The note with it: 30 µM.

The target in assay [3] is T2, Aspartate--tRNA(Asp/Asn) ligase (Mycobacterium tuberculosis (strain ATCC 25618 / H37Rv)) (UniProt P9WFW3). Further: in the data most compounds retested in dose-response had high values.
T2 sequence (whole entry): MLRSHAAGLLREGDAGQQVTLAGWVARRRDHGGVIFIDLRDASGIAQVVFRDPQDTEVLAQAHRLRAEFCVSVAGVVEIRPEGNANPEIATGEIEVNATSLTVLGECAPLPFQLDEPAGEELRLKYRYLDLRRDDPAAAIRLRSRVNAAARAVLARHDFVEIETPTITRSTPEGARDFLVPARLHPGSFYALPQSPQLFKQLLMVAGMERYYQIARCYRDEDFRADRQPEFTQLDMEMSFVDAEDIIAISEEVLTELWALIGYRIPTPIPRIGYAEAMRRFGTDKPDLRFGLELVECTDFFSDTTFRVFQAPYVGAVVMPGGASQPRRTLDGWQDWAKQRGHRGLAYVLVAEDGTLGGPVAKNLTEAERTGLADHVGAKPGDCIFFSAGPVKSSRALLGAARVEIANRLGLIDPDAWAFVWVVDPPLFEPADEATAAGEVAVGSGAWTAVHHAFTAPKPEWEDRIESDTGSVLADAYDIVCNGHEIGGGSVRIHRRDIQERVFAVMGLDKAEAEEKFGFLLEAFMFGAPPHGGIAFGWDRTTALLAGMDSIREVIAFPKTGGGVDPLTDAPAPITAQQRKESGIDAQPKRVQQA
Nature of the assay: Assay for Asp RNA synthetase-1 from Mycobacterium tuberculosis. As to conditions: 30 µM. It counts as functional.

The target of assay [4] is AMP-activated protein kinase, AMPK (Homo sapiens) (UniProt P54646+O43741+P54619+Q9UGJ0+Q9Y478+Q13131+Q9UGI9). Description: AMP-dependent Kinase enzyme assay. An in vitro enzyme assay that detects ADP turnover that is directly proportional to AMPK activity. This uses naive AMPK that is activated during the assay with MK-8722. It counts as functional. The note with it: 30 µM.

The target in assay [5] is Sialic acid-binding Ig-like lectin 9 (Homo sapiens) (UniProt Q9Y336). Description: Hs-Siglec9 ALPHAscreen SOP 20170721. The note with it: 10 µM. A general note: Bead proximity is the source of the signal in Alpha formats.
Sequence of Sialic acid-binding Ig-like lectin 9 (Homo sapiens) (Q9Y336 whole entry): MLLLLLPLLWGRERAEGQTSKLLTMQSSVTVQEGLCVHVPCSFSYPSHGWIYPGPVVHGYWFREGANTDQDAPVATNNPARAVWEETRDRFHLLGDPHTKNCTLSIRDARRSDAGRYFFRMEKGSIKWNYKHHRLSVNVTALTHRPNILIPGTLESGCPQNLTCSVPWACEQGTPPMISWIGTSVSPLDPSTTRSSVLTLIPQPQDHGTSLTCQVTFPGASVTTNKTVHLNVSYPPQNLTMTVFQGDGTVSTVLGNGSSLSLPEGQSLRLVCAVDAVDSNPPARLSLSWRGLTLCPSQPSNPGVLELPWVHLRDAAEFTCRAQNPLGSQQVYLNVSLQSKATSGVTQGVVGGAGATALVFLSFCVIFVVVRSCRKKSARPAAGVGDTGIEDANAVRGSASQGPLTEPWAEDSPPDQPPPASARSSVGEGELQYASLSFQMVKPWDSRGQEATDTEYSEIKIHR
Another assay has as its system Trypanosoma cruzi. Description: Trypanosoma cruzi phosphomannomutase and mannose-1-phosphate guanylyltransferase assay. It counts as functional. The note with it: 10 µM.
The target of assay [6] is T3, Arginase-2, mitochondrial (Homo sapiens) (UniProt P78540).
T3 sequence (whole entry): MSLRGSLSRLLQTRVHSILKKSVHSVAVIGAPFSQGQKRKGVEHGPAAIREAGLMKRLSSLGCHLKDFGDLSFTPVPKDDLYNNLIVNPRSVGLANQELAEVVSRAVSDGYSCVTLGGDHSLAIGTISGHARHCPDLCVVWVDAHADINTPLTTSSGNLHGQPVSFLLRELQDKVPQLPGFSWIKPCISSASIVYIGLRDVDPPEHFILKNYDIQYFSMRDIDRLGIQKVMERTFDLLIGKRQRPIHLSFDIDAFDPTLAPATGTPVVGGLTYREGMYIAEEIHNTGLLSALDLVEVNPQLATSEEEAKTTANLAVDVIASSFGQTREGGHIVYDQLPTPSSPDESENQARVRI
Nature of the assay: in vitro enzyme assay to detect the production of urea directly proportional to the activity of Arginase II. Further: in the data most compounds retested in dose-response had high values. As to conditions: 33.3 µM. The class given is functional.

The target in assay [7] is T4, Proteasome subunit beta (Trypanosoma cruzi) (UniProt O96673).
T4 sequence (whole entry): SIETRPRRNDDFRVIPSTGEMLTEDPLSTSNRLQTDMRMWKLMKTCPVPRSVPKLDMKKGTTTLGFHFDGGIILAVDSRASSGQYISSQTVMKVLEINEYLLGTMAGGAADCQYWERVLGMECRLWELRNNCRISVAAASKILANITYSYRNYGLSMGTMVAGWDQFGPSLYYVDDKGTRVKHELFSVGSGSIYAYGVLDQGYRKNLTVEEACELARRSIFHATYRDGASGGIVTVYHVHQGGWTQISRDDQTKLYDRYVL
Description: Trypanosoma cruzi proteasome chymotrypsin-like activity (TcProtChymo) assay. Further: in the data most compounds retested in dose-response had high values. It counts as functional. The note with it: 9.37 µM.

For the next assay, the species on record is Homo sapiens. Nature of the assay: To identify inhibition of the IFN signalling (Jak-Stat) pathway via expression of an eGFP reporter gene under the control of an IFN-stimulated response element (ISRE) containing MxA promoter. The note with it: 30 µM. It counts as functional. For orientation: In a reporter assay the amount or activity of a reporter protein is the signal.

In assay [8] the target is Shiga toxin 2 (Escherichia coli O157:H7) (UniProt P09385+P09386). Nature of the assay: E. coli 0.157:H7 Shiga Toxin SOP - stx2 screening assay. The class given is functional. As to conditions: 30 µM.
In assay [9] the target is T5, Tyrosyl-tRNA synthetase, putative (Trypanosoma cruzi (strain CL Brener)) (UniProt Q4DSP6).
T5 sequence (whole entry): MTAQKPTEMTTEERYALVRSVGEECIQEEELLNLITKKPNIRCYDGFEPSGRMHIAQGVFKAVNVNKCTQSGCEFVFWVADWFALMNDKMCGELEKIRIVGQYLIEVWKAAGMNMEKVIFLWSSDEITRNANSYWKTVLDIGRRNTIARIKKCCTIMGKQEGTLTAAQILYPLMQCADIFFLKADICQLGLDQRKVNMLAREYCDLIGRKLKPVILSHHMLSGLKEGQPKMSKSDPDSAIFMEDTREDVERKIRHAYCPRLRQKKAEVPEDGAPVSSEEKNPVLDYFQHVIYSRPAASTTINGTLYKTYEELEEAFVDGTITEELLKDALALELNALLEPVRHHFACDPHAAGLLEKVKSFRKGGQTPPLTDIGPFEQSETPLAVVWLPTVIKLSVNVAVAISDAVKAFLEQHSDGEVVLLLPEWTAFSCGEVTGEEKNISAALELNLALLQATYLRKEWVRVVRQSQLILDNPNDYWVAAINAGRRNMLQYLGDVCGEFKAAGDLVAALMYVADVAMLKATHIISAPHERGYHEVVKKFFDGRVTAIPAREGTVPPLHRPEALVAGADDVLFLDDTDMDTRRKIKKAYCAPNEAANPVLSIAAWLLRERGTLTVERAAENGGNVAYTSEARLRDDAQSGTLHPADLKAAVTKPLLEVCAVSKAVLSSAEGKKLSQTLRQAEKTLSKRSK
Nature of the assay: Trypanosoma cruzi tyrosyl tRNA synthetase (TcYRS) _High Tyrosine SOP. Further: in the data most compounds retested in dose-response had high values. The class given is functional. As to conditions: 30 µM.

For assay [10], the target named is T5, Tyrosyl-tRNA synthetase, putative (Trypanosoma cruzi (strain CL Brener)). Description: Trypanosoma cruzi tyrosyl tRNA synthetase (TcYRS) SOP. The class given is functional. As to conditions: 30 µM.
The target of assay [11] is Chromo domain-containing protein 1 (Saccharomyces cerevisiae (strain ATCC 204508 / S288c) (Baker's yeast)) (UniProt P32657). Nature of the assay: ScCHD-1 Enzyme Inhibition Assay. Further: in the data most compounds retested in dose-response had high values. It counts as functional. As to conditions: 30 µM.
Sequence of Chromo domain-containing protein 1 (Saccharomyces cerevisiae (strain ATCC 204508 / S288c) (Baker's yeast)) (P32657 whole entry, the tested form may be a part): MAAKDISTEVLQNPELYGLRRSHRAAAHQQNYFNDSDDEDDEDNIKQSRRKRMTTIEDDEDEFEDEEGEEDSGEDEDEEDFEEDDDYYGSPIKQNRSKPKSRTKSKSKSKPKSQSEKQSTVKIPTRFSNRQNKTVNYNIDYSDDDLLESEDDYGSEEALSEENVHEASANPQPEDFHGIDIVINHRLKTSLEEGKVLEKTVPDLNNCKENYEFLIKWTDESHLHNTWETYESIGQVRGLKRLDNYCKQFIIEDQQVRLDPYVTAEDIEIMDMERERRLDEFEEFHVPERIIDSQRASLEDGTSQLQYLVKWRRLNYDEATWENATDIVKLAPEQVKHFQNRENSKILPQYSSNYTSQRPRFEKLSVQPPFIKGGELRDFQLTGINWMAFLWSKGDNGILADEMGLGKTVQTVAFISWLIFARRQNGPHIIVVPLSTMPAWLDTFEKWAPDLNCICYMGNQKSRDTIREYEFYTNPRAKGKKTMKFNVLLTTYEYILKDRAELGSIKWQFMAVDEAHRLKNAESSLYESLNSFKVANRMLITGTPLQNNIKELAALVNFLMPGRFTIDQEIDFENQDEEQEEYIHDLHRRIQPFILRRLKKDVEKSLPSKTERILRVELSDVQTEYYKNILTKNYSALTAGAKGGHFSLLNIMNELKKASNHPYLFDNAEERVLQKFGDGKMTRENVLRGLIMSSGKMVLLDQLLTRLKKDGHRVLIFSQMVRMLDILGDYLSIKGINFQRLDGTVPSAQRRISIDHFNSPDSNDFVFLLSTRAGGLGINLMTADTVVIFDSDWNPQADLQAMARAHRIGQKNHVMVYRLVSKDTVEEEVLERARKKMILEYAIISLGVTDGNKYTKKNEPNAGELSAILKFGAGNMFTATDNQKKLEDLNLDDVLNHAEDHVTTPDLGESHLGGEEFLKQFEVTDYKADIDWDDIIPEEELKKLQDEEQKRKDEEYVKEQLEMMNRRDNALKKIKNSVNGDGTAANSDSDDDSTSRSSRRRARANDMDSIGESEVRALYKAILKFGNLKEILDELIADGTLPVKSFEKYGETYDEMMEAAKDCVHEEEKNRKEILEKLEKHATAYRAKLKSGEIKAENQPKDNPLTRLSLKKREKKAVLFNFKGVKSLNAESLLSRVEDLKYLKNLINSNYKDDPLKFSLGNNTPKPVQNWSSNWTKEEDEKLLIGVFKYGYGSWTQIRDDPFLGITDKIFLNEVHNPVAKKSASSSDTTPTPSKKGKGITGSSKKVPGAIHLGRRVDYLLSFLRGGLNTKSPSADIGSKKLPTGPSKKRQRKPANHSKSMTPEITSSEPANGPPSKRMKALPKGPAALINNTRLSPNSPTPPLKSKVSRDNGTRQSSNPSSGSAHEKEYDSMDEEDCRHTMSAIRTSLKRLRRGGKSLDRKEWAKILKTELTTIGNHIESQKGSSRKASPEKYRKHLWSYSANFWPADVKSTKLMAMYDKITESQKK

For some of these results: Measured potencies and affinities stand elsewhere.

Sequence of Protein translocase subunit SecA (Escherichia coli (strain K12)) (P10408 whole entry): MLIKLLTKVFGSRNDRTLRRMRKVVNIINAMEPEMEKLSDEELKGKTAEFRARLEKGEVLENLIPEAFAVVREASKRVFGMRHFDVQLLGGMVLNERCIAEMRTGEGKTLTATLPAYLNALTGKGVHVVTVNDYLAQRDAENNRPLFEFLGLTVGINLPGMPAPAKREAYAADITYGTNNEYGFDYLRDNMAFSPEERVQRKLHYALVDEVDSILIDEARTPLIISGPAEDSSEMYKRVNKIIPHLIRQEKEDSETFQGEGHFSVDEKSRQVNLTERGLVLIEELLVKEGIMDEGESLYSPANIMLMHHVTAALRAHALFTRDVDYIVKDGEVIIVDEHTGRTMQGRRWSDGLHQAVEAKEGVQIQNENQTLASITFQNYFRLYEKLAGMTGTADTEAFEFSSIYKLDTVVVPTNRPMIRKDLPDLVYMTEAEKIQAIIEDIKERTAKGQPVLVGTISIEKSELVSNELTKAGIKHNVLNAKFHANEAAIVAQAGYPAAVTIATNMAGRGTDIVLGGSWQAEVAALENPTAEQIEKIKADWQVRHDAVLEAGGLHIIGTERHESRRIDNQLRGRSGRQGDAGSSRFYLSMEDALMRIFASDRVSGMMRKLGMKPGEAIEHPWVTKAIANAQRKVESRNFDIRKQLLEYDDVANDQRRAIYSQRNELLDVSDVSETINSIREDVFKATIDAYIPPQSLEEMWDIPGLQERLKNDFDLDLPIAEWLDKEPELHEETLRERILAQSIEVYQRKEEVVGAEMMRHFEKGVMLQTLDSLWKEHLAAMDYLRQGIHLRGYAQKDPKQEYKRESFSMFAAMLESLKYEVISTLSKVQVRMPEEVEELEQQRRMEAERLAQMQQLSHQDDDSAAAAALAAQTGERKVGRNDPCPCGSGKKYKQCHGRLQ

Regarding `O=C(NC1CCC1)[C@@H]1C[C@@H]2CCN(Cc3ccncc3)C[C@H]2O1`, the Percent Effect was -4.4% in assay [1]; 8% in [2]; -3.87% in assay [3]; 0.172% in assay [4]; 2.75% in assay [5]; 5.79% in the assay on Trypanosoma cruzi. Also, the Percent Effect is -52.1% in [6]; 8.21% in assay [7]; 21.8% in the assay filed under Homo sapiens; 1.98% in [8]; 4.17% in assay [9]; 12.5% in assay [10]. In assay [11], the Percent Effect was -8.66%.

As for `CO[C@@H]1CC[C@H]2[C@H]1OCCN2CC1CCOCC1`, the Percent Effect is -7.48% in assay [1]; 13.5% in [2]; -1.82% in assay [3]; -2.63% in [4]; 10.8% in assay [5]; 3.91% with Trypanosoma cruzi. Also, the Percent Effect amounted to 3.33% in assay [6]; 8.88% in assay [7]; 1.72% in the assay filed under Homo sapiens; 9.96% in assay [8]; 4.95% in [9]; 13.4% in assay [10]. Also, the Percent Effect in [11] was -4.03%.

As to `CN(C)C(=O)COC[C@H]1CC[C@@H]2[C@@H](CCN2Cc2ccccn2)O1`, the Percent Effect in [1] is 1.44%; in assay [2], 2.7%; in [3], -8.07%; in [4], -3.81%; in [5], 1.03%; in the assay on Trypanosoma cruzi, 4.1%. Besides, the Percent Effect in [6] is 2.5%; in [7], 8.88%; in the assay listed under Homo sapiens it was -3.32%; in assay [8] it was -6.42%; in assay [9] it was -14.8%; in assay [10] it was 3.66%. For the same molecule, the Percent Effect in assay [11] is -2.81%.

For the molecule `COc1ccc(C2SCC(=O)Nc3ccsc32)cc1` (configuration not stated), the Percent Effect in [1] was -5.35%; in assay [2] it was -12%; in assay [3], 4.36%; in [4] it was 29%; in assay [5], 5.11%; in the assay on Trypanosoma cruzi, -5.5%. The Percent Effect in assay [6] was 1.94%; in assay [7], 13.9%; in the assay listed under Homo sapiens, 30.7%; in assay [8], -15.2%; in [9], 10.6%; in assay [10] it was 2.56%. The Percent Effect in assay [11] is 11.2%.
